# From PubChem BioAssay (EPA / NIEHS)
# Where “and” joins values, the source holds several entries; their conditions need not be identical. Identical values can stand only once. Inconclusive results are not listed. The source holds several records for some structures; these can differ, active in one and inactive in another. Calls of active or inactive are those of the source. How the source made its calls, unless noted: active means hit-call score of the fitted dose curve at least 0.9, where 1 is the maximum; inactive means score below 0.9.
# Legend:
# [1] = BSK_IMphg_SRB.Mphg: Macrophage Viability Assessment in the BioMAP Diversity Plus: IMphg Assay (AID 2284295); conditions: primary human endothelial cells with macrophages
# Summary of the method: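 Venular endothelial cells co-cultured with macrophages, read 24 h after dosing. Total protein measured by 0.1% SRB staining after 10% TCA fixation, absorbance at 560 nm. Fitted in positive direction against DMSO baseline.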
# [2] = read-out: Thrombomodulin, THBD (gene 7056); test: BSK_LPS_Thrombomodulin: BioMAP Diversity Plus: LPS Assay for Thrombomodulin Biomarker Activity (AID 2284296); conditions: primary human HUVEC with PBMC
# Summary of the method: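 Human umbilical vein endothelial cells co-cultured with PBMC and stimulated with LPS; cell-surface thrombomodulin measured by ELISA 24 hours after compound. Gain or loss versus DMSO; cytotoxicity checked by SRB staining in parallel cultures.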
# CD69, CD69 (gene 969) = test: BSK_LPS_CD69: BioMAP Diversity Plus: LPS Assay for CD69 Biomarker Activity (AID 2284303); conditions: primary human HUVEC with PBMC
# Summary of the method: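 Human umbilical vein endothelial cells co-cultured with PBMC under LPS stimulation, chemical exposure 24 h; cell-surface CD69 measured by ELISA and fitted in the positive direction versus DMSO.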
# [3] = IUF_NPC2c_oligodendrocyte_migration_120hr: Leibniz Research Institute for Environmental Medicine (IUF) 120-hour Neural Progenitor Cell Migration Assay for Oligodendrocyte Migration (NPC2c) (AID 2284297);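 further: O4-positive oligodendrocyte migration distance divided by radial glia migration distance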
# Summary of the method: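 Human fetal cortex-derived neural progenitor spheres (0.3 mm) were plated on poly-D-lysine/laminin in N2 differentiation medium and exposed to 7 concentrations for 120 h, with half-medium renewal at day 3. Oligodendrocyte migration distance was normalized to radial glia migration, relative to DMSO.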
# [4] = IUF_NPC2a_radial_glia_migration_120hr: Leibniz Research Institute for Environmental Medicine (IUF) 120-hour Neural Progenitor Cell Migration Assay for Radial Glia Migration (NPC2a) (AID 2284298)
# Summary of the method: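 Single 0.3 mm primary human fetal-cortex (GW 16-19) NPC spheres were plated on poly-D-lysine/laminin in N2 differentiation medium and exposed from day 0 for 120 h, half-medium refreshed day 3. Migration distance came from Hoechst nuclei-density imaging, relative to DMSO.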
# [5] = IUF_NPC2a_radial_glia_migration_72hr: Leibniz Research Institute for Environmental Medicine (IUF) 72-hour Neural Progenitor Cell Migration Assay for Radial Glia Migration (NPC2a) (AID 2284299)
# Summary of the method: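 Migration out of plated human neural progenitor spheres is scored at 72 h as the distance in um from the sphere core edge to the edge of the migration area. Values are the mean of four manual measurements per well, normalised to DMSO.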
# [6] = IUF_NPC2b_neuronal_migration_120hr: Leibniz Research Institute for Environmental Medicine (IUF) 120-hour Neural Progenitor Cell Migration Assay for Neuron Migration (NPC2b) (AID 2284300)
# Summary of the method: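 Primary human fetal cortex neural progenitor spheres (0.3 mm) plated on poly-D-lysine/laminin in N2 differentiation medium, exposed 120 h with half-medium refresh at day 3. TUBB3-stained neuron distance from sphere core, normalized to radial glia migration, versus DMSO.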
# [7] = IUF_NPC3_neuronal_differentiation_120hr: Leibniz Research Institute for Environmental Medicine (IUF) 120-hour Neuronal Differentiation Assay (NPC3) (AID 2284301)
# Summary of the method: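 Primary human fetal neural progenitor spheres (GW 16-19, 0.3 mm) plated on poly-D-lysine/laminin in N2 medium, exposed from day 0 for 120 h with half-medium refresh at day 3. TUBB3+ cells as percent of Hoechst nuclei in migration area; DMSO baseline.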
# [8] = IUF_NPC4_neurite_length_120hr: Leibniz Research Institute for Environmental Medicine (IUF) 120-hour Neuronal Morphology Assay for Neurite Length (NPC4) (AID 2284302)
# Summary of the method: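 Human fetal cortex (GW 16-19) neural progenitor spheres, 0.3 mm, were plated on poly-D-lysine/laminin in N2 differentiation medium and exposed from day 0 for 120 h, half-feeding at day 3. Mean TUBB3+ neurite length (µm) came from skeletonized images, relative to DMSO.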
# [9] = IUF_NPC5_oligodendrocyte_differentiation_120hr: Leibniz Research Institute for Environmental Medicine (IUF) 120-hour Oligodendrocyte Differentiation Assay (NPC5) (AID 2284304; active means hit-call score of the fitted dose curve at least 0.9, where 1 is the maximum;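 further: primary human fetal neural progenitor spheres plated to migrate and differentiate; share of O4-positive cells among Hoechst nuclei found by CNN image analysis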)
# Summary of the method: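 Primary human fetal (GW 16-19) neural progenitor spheres (0.3 mm) plated on poly-D-lysine/laminin in N2 differentiation medium, exposed from day 0 for 120 h with half-medium refresh at day 3; O4-positive cells as percent of Hoechst nuclei, CNN-identified, versus DMSO.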
compound,measurement,setting,value
OCCCC(F)(F)C(F)(F)C(F)(F)C(F)(F)C(F)(F)C(F)(F)C(F)(F)F,AC50,[1],46.3 µM (active)
same,outcome,[1],inactive
same,AC50,[2],49.4 µM (active) and 45.6 µM (active)
same,AC50,"CD69, CD69 (gene 969)",52.1 µM (active) and 51.7 µM (active)
O=C(O)C(F)(F)C(F)(F)OC(F)(F)F,outcome,[1],inactive
same,outcome,[2],inactive
same,outcome,"CD69, CD69 (gene 969)",inactive
FC(F)(F)C(F)(F)C(F)(F)N(C(F)(F)C(F)(F)C(F)(F)F)C(F)(F)C(F)(F)C(F)(F)F,outcome,[1],inactive
same,outcome,[2],inactive
same,outcome,"CD69, CD69 (gene 969)",inactive
O=C(O)C(F)(F)C(F)(F)C(F)(F)F,outcome,[1],inactive
same,outcome,[2],inactive
same,outcome,"CD69, CD69 (gene 969)",inactive
CC(CCl)OP(=O)(OC(C)CCl)OC(C)CCl (stereo not given),outcome,[3],inactive
same,outcome,[4],inactive
same,outcome,[5],inactive
same,outcome,[6],inactive
same,outcome,[7],inactive
same,outcome,[8],inactive
same,AC50,[9],5.43 µM (active)
OC[C@@H](O)[C@@H](O)[C@H](O)[C@@H](O)CO,outcome,[3],inactive
same,outcome,[4],inactive
same,outcome,[5],inactive
same,outcome,[6],inactive
same,outcome,[7],inactive
same,outcome,[8],inactive
O=C(O)C(F)(F)C(F)(F)F,outcome,[1],inactive
same,outcome,[2],inactive
same,outcome,"CD69, CD69 (gene 969)",inactive
Cc1ccc(S(=O)(=O)OCC(F)(F)C(F)(F)C(F)(F)C(F)(F)C(F)(F)C(F)F)cc1,outcome,[1],inactive
same,outcome,[2],inactive
same,AC50,"CD69, CD69 (gene 969)",7.94 µM (active)
same,outcome,"CD69, CD69 (gene 969)",inactive
FC(F)(F)C(F)(F)C(F)(F)C(F)(F)CCI,outcome,[1],inactive
same,outcome,[2],inactive
same,outcome,"CD69, CD69 (gene 969)",inactive
C=C(C)C(=O)OCCC(F)(F)C(F)(F)C(F)(F)C(F)(F)C(F)(C(F)(F)F)C(F)(F)F,outcome,[1],inactive
same,outcome,[2],inactive
same,outcome,"CD69, CD69 (gene 969)",inactive
COC(=O)CCC(F)(F)C(F)(F)C(F)(F)C(F)(F)F,outcome,[1],inactive
same,outcome,[2],inactive
same,outcome,"CD69, CD69 (gene 969)",inactive
FC(F)(F)C(F)(F)C(F)(F)C(F)(F)C(F)(F)C(F)(F)C(F)(F)C(F)(F)CCS,outcome,[1],inactive
same,outcome,[2],inactive
same,outcome,"CD69, CD69 (gene 969)",inactive
CCCCCCOC(=O)c1ccccc1O,outcome,[2],inactive
same,AC50,"CD69, CD69 (gene 969)",39.4 µM (active) and 46.4 µM (active)
O=S(=O)(O)C(F)(F)C(F)(F)C(F)(F)C(F)(F)C(F)(F)C(F)(F)C(F)(F)F,outcome,[1],inactive
same,outcome,[2],inactive
same,outcome,"CD69, CD69 (gene 969)",inactive
CCCCC(CC)COP(=O)(O)OCC(CC)CCCC (stereo not given),outcome,[2],inactive
same,AC50,"CD69, CD69 (gene 969)",0.987 µM (active)
same,outcome,"CD69, CD69 (gene 969)",inactive
O=C(O)C(F)(OC(F)(F)C(F)(OC(F)(F)C(F)(F)C(F)(F)F)C(F)(F)F)C(F)(F)F (stereo not given),outcome,[1],inactive
same,outcome,[2],inactive
same,outcome,"CD69, CD69 (gene 969)",inactive
CC(C)(C)C(=O)CC(=O)C(F)(F)C(F)(F)C(F)(F)F,outcome,[1],inactive
same,outcome,[2],inactive
same,outcome,"CD69, CD69 (gene 969)",inactive
OCC(F)(F)C(F)(F)C(F)(F)F,outcome,[1],inactive
same,outcome,[2],inactive
same,outcome,"CD69, CD69 (gene 969)",inactive
O=C(O)C(F)(F)C(F)(F)C(F)(F)C(F)(F)C(F)(F)C(F)(F)C(F)(F)C(F)(F)C(F)(F)C(F)(F)C(F)(F)C(F)(F)C(F)(F)F,outcome,[1],inactive
same,outcome,[2],inactive
same,outcome,"CD69, CD69 (gene 969)",inactive
NC(=O)C(F)(F)C(F)(F)C(F)(F)C(F)(F)F,outcome,[1],inactive
same,outcome,[2],inactive
same,outcome,"CD69, CD69 (gene 969)",inactive
CCO[Si](CCC(F)(F)C(F)(F)C(F)(F)C(F)(F)C(F)(F)C(F)(F)F)(OCC)OCC,outcome,[1],inactive
same,outcome,[2],inactive
same,outcome,"CD69, CD69 (gene 969)",inactive
O=S(=O)(OCCOC(F)(F)F)C(F)(F)F,outcome,[1],inactive
same,outcome,[2],inactive
same,outcome,"CD69, CD69 (gene 969)",inactive
O=P(O)(O)OCCC(F)(F)C(F)(F)C(F)(F)C(F)(F)C(F)(F)C(F)(F)F,outcome,[1],inactive
same,outcome,[2],inactive
same,outcome,"CD69, CD69 (gene 969)",inactive
O=C(O)C(F)(F)C(F)(F)C(F)(F)C(F)(F)C(F)(F)C(F)(F)C(F)(F)C(F)(F)C(F)(F)C(F)(F)C(F)(F)C(F)(F)F,outcome,[1],inactive
same,outcome,[2],inactive
same,outcome,"CD69, CD69 (gene 969)",inactive
C=CC(=O)OCC(F)(F)C(F)(F)C(F)(F)C(F)(F)C(F)(F)C(F)(F)C(F)(F)F,outcome,[1],inactive
same,outcome,[2],inactive
same,outcome,"CD69, CD69 (gene 969)",inactive
FC(F)(F)C(F)(F)C(F)(F)C(F)(F)C(F)(F)CCI,outcome,[1],inactive
same,outcome,[2],inactive
same,outcome,"CD69, CD69 (gene 969)",inactive
OCCCC(F)(F)C(F)(F)C(F)(F)F,outcome,[1],inactive
same,outcome,[2],inactive
same,outcome,"CD69, CD69 (gene 969)",inactive
C=CC(F)(F)C(F)(F)C(F)(F)C(F)(F)C(F)(F)C(F)(F)C(F)(F)C(F)(F)C=C,outcome,[1],inactive
same,outcome,[2],inactive
same,outcome,"CD69, CD69 (gene 969)",inactive
CCCCCCCCC(F)(F)C(F)(F)C(F)(F)C(F)(F)C(F)(F)C(F)(F)F,outcome,[1],inactive
same,outcome,[2],inactive
same,outcome,"CD69, CD69 (gene 969)",inactive
